This is an account of results in article PMC7862700, “An all-to-all approach to the identification of sequence-specific readers for epigenetic DNA modifications on cytosine”.

Holding throughout (test): DAPPL (digital affinity profiling via proximity ligation, sequencing); 10 mM Tris-HCl pH 7.5, 50 mM NaCl, 1 mM DTT, 4% glycerol, room temperature, 30 min; GST-TFs on glutathione beads, 16-mer random dsDNA library, 0.1% formaldehyde crosslink after washing; high values mean tight binding
One assay concerns the target T1, FLI1 (Homo sapiens, UniProt Q01543 1-452).
T1 sequence: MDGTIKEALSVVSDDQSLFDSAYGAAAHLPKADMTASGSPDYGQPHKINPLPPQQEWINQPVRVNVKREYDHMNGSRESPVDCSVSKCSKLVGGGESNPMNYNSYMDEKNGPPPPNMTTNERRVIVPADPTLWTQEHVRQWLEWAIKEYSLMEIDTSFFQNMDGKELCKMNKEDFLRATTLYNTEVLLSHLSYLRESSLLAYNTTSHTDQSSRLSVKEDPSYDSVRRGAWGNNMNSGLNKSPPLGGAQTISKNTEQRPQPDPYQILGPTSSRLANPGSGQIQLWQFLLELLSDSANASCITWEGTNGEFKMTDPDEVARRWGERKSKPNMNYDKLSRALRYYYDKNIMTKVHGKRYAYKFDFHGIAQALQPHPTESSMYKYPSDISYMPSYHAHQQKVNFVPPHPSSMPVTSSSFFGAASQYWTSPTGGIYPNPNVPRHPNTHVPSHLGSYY
Conditions: protein: recombinant; tags: N-terminal GST; dsDNA, one strand shown. An outline of the steps:
(§1)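 Yeast served to express human transcription factors as GST fusions, which were then captured on glutathione beads and labelled with DNA barcodes. Pooled with a tag-only sample, they were incubated with 200 nmole of a 16-mer random double-stranded DNA library for 30 min at room temperature in Tris/NaCl/DTT/glycerol buffer, washed, crosslinked with 0.1% formaldehyde, ligated by proximity, amplified by PCR and sequenced. Dividing each hexamer's read frequency for a factor by its frequency for the tag-only sample gives the binding signal.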

The target of a further assay is T2, ELK1 (Homo sapiens, UniProt P19419 1-428).
T2 sequence: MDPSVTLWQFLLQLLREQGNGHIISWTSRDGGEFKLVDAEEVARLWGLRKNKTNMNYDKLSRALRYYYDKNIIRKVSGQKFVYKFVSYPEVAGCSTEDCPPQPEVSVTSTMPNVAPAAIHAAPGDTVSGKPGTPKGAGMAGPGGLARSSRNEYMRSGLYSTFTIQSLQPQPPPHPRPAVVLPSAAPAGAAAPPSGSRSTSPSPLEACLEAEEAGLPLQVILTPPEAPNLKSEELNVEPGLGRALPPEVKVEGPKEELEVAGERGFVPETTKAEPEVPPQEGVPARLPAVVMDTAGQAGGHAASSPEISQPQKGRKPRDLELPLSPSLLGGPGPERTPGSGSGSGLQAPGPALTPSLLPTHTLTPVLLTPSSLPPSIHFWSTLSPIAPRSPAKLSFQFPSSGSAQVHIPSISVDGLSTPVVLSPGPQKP
Conditions: protein: recombinant; tags: N-terminal GST; dsDNA, one strand shown. An outline of the steps: as §1

The next assay concerns the target T3, GABPA (Homo sapiens, UniProt Q06546 1-454).
T3 sequence: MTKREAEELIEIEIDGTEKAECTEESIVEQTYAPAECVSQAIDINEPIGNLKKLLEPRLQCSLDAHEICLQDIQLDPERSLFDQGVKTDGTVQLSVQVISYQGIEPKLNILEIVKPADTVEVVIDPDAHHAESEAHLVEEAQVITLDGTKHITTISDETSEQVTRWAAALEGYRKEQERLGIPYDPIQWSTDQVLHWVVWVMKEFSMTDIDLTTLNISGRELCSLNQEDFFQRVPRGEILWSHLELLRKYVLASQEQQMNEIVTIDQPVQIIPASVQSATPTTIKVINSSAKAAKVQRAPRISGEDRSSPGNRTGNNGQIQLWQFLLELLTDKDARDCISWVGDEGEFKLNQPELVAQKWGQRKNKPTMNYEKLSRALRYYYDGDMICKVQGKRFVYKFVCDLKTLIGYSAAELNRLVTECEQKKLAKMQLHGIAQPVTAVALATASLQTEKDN
The conditions noted are these: protein: recombinant; tags: N-terminal GST; dsDNA, one strand shown. A digest of the protocol: as §1

The target of another assay is T4, ERG (Homo sapiens, UniProt P11308 1-479).
T4 sequence: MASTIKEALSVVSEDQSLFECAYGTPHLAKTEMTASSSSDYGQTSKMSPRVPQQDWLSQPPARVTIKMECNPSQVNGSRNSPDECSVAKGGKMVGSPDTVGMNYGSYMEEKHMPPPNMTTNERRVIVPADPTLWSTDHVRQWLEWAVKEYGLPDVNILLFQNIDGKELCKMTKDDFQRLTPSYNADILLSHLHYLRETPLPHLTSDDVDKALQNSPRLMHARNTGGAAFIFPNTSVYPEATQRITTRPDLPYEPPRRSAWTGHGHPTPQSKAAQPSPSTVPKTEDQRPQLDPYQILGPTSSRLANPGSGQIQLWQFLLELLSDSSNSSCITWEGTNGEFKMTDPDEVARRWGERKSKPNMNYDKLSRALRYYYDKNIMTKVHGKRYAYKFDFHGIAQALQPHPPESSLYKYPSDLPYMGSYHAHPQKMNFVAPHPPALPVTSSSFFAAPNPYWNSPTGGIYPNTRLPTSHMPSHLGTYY
Conditions: protein: recombinant; tags: N-terminal GST; dsDNA, one strand shown. A digest of the protocol: as §1

A further assay has as its target ELF1 (Homo sapiens, UniProt P32519 1-619). The conditions noted are these: protein: recombinant; tags: N-terminal GST; dsDNA, one strand shown. An outline of the steps: as §1
The next assay addresses T5, EHF (Homo sapiens, UniProt Q9NZC4 1-300).
T5 sequence: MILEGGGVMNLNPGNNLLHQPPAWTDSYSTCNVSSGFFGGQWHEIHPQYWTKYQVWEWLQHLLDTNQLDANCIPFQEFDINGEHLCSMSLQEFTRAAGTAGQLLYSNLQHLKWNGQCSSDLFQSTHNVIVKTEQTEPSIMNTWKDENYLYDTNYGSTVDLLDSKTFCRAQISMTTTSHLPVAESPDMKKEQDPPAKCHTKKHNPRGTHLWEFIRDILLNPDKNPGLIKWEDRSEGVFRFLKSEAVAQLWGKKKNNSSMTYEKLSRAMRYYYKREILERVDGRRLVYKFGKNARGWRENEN
Conditions: protein: recombinant; tags: N-terminal GST; dsDNA, one strand shown. An outline of the steps: as §1

The next assay deals with SPI1 (Homo sapiens, UniProt P17947 1-270). Conditions: protein: recombinant; tags: N-terminal GST; dsDNA, one strand shown. A digest of the protocol:
as §1

A further assay concerns the target SPIB (Homo sapiens, UniProt Q01892 1-262). Conditions: protein: recombinant; tags: N-terminal GST; dsDNA, one strand shown. An outline of the steps:
as §1

The target in the next assay is T6, ELK3 (Homo sapiens, UniProt P41970 1-407).
T6 sequence: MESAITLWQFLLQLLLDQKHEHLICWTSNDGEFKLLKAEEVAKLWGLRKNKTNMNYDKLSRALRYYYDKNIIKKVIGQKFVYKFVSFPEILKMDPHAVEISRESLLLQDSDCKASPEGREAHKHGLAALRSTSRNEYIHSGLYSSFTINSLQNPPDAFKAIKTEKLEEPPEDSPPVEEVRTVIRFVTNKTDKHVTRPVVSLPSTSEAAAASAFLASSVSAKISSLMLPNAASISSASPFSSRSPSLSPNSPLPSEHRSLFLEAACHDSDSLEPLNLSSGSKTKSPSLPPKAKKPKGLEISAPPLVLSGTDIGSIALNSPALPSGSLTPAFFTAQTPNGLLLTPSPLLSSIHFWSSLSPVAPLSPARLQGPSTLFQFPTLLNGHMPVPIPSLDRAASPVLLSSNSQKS
The conditions noted are these: protein: recombinant; tags: N-terminal GST; dsDNA, one strand shown. A digest of the protocol:
as §1

The target in another assay is T7, FEV (Homo sapiens, UniProt Q99581 1-238).
T7 sequence: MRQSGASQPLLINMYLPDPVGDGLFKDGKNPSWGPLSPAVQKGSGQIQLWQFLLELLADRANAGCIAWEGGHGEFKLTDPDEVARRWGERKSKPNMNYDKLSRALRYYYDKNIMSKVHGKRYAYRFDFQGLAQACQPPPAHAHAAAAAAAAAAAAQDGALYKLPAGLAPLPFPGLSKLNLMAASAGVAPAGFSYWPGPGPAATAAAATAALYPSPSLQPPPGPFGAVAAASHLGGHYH
Conditions: protein: recombinant; tags: N-terminal GST; dsDNA, one strand shown. A digest of the protocol: as §1

In another assay the target is ETV5 (Homo sapiens, UniProt P41161 1-510). The conditions noted are these: protein: recombinant; tags: N-terminal GST; dsDNA, one strand shown. An outline of the steps: as §1
Chain of ETV5 (P41161 whole entry): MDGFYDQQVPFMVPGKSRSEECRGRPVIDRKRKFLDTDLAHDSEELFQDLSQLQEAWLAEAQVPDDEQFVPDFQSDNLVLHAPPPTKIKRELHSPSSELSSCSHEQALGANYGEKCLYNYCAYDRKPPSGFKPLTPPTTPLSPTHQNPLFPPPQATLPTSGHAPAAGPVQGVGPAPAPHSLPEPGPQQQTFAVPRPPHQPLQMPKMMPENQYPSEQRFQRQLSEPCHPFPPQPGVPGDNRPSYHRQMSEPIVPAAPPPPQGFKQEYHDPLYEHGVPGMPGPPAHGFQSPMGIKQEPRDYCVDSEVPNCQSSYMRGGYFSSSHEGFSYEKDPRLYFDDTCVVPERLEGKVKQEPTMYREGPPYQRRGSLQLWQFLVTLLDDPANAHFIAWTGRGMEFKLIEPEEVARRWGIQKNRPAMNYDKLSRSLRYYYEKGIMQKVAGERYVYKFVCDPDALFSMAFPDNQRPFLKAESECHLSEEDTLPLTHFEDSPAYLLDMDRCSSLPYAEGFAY
Another assay has as its target HSF1 (Homo sapiens, UniProt Q00613 1-529). Conditions: protein: recombinant; tags: N-terminal GST; chain copies: 3; dsDNA, one strand shown. A digest of the protocol: as §1
A further assay deals with T8, SPIC (Homo sapiens, UniProt Q8N5J4 1-248).
T8 sequence: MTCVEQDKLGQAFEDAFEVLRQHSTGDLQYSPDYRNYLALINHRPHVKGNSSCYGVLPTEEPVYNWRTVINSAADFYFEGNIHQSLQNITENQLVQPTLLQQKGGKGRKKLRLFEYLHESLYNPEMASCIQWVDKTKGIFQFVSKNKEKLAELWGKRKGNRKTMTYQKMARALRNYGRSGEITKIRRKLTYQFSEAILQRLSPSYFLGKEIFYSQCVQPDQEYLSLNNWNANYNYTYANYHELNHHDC
The conditions noted are these: protein: recombinant; tags: N-terminal GST; dsDNA, one strand shown. A digest of the protocol:
as §1

Another assay concerns the target ELF4 (Homo sapiens, UniProt Q99607 1-663). Conditions: protein: recombinant; tags: N-terminal GST; dsDNA, one strand shown. A digest of the protocol: as §1
In another assay the target is T9, ELK4 (Homo sapiens, UniProt P28324-2 1-405).
T9 sequence: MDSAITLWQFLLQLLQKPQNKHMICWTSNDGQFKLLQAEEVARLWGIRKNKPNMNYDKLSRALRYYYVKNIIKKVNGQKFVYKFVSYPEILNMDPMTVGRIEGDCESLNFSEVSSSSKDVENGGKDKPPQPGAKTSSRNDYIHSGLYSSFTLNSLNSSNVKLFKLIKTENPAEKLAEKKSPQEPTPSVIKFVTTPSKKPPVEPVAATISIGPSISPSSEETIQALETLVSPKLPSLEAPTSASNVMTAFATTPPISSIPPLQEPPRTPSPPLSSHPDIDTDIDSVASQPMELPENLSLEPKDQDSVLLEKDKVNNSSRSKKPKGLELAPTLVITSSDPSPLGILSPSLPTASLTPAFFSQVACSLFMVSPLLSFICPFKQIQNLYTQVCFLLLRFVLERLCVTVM
Conditions: protein: recombinant; tags: N-terminal GST; dsDNA, one strand shown. A digest of the protocol: as §1

In a further assay the target is T10, ETV2 (Homo sapiens, UniProt O00321 1-342).
T10 sequence: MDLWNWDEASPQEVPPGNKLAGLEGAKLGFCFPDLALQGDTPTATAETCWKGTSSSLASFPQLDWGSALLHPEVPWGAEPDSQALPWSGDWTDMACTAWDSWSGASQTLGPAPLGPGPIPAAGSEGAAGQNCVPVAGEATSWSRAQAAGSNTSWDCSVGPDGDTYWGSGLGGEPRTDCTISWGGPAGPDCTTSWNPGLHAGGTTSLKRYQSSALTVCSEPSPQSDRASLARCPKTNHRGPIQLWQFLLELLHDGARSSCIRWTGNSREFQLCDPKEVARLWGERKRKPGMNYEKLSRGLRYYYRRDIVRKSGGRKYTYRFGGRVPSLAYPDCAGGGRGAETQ
The conditions noted are these: protein: recombinant; tags: N-terminal GST; dsDNA, one strand shown. An outline of the steps:
as §1

The target in the next assay is T11, ELF3 (Homo sapiens, UniProt P78545 1-371).
T11 sequence: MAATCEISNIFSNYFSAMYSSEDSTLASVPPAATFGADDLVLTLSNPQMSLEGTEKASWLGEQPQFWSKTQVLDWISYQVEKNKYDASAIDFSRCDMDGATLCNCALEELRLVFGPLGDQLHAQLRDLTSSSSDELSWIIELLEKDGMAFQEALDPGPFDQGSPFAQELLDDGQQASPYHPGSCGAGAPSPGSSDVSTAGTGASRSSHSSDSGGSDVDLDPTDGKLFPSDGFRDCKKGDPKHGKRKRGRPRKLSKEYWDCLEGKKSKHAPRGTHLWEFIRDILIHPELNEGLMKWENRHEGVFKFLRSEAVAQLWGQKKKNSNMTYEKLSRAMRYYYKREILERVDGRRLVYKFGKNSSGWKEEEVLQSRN
Conditions: protein: recombinant; tags: N-terminal GST; dsDNA, one strand shown. A digest of the protocol: as §1

Another assay has as its target CRX (Homo sapiens, UniProt O43186 1-299). The conditions noted are these: protein: recombinant; tags: N-terminal GST; dsDNA, one strand shown. An outline of the steps:
as §1

A further assay addresses ETV1 (Homo sapiens, UniProt P50549 1-477). Conditions: protein: recombinant; tags: N-terminal GST; dsDNA, one strand shown. A digest of the protocol:
as §1

Chain of SPIB (Q01892 whole entry): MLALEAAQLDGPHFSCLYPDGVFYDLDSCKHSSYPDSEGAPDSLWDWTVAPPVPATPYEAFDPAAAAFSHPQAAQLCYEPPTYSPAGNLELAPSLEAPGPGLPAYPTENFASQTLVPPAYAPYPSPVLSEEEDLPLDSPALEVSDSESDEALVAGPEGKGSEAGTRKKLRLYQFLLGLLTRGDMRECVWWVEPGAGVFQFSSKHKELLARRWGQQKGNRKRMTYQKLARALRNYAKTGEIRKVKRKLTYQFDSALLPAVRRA
Chain of ELF1 (P32519 whole entry): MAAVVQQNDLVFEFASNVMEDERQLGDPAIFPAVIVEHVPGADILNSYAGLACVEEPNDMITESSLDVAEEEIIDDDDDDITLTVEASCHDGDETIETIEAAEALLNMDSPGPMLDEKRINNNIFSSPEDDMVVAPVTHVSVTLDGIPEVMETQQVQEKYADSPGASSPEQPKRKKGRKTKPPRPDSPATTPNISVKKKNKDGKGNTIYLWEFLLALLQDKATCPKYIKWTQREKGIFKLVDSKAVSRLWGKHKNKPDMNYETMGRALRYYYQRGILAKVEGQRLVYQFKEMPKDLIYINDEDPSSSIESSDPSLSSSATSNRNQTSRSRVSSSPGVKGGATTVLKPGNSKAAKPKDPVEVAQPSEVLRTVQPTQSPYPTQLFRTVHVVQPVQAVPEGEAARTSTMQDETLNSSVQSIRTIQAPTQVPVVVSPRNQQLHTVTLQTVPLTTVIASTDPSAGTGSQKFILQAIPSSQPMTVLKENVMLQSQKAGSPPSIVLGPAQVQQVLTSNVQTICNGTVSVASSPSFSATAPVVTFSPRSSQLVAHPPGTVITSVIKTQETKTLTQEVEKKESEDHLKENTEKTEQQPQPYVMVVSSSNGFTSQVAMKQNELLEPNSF
Chain of CRX (O43186 whole entry): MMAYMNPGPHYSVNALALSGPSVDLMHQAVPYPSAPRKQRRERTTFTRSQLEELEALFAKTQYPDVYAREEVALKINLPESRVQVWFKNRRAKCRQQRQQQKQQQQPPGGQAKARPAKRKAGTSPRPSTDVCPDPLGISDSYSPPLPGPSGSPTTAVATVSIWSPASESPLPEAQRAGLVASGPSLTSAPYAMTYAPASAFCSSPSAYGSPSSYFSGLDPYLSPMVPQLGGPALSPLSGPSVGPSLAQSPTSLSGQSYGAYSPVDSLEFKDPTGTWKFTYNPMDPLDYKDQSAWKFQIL
Chain of HSF1 (Q00613 whole entry): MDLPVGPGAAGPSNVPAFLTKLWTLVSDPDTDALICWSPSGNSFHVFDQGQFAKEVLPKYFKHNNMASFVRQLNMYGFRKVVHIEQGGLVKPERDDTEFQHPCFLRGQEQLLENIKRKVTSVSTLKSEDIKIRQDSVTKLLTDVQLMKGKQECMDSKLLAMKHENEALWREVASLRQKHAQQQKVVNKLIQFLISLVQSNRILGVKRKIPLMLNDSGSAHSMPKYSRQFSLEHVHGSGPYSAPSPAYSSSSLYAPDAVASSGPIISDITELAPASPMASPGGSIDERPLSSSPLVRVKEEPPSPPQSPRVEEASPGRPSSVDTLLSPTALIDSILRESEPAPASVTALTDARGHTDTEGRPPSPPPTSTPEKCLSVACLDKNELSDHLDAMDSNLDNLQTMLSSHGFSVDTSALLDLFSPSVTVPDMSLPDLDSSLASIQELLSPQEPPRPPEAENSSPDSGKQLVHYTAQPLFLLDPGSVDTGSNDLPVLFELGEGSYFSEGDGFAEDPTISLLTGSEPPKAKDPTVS
Chain of ETV1 (P50549 whole entry): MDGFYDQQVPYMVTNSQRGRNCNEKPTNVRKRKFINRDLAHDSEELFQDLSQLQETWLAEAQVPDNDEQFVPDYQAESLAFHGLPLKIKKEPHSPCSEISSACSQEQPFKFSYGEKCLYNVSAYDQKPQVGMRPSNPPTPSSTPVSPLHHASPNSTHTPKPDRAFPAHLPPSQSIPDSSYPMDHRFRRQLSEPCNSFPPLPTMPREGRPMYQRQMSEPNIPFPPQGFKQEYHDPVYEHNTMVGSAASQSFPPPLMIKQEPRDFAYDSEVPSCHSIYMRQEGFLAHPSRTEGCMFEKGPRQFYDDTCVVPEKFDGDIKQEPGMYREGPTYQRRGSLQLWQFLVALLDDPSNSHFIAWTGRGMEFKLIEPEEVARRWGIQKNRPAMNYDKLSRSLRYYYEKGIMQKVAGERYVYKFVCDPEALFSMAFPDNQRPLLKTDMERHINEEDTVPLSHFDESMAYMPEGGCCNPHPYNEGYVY
Chain of ELF4 (Q99607 whole entry): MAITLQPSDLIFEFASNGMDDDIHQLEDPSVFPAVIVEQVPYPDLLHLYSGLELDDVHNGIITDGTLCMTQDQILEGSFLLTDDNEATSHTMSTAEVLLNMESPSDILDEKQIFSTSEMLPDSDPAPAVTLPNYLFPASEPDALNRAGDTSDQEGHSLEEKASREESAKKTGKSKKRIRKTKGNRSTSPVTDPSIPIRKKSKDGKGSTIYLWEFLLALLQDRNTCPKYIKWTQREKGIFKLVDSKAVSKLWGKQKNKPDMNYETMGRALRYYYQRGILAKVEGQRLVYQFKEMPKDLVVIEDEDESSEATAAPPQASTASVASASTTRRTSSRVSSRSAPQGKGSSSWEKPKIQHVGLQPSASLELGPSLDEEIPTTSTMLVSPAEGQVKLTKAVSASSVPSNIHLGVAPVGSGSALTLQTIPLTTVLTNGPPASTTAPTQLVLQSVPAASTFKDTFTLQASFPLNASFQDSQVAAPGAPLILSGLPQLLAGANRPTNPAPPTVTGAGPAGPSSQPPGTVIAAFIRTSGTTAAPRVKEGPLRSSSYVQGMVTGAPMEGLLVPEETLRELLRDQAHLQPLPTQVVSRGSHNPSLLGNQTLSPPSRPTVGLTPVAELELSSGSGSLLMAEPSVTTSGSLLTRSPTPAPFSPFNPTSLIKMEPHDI

On to CCATTA, for which the binding signal is 1.08 fold enrichment (6-mer frequency, TF over GST control) in the assay with FLI1; 1.05 fold enrichment (6-mer frequency, TF over GST control) with ELK1; 1.11 fold enrichment (6-mer frequency, TF over GST control) in the assay with GABPA; 1.1 fold enrichment (6-mer frequency, TF over GST control) in the assay with ERG; 1.14 fold enrichment (6-mer frequency, TF over GST control) in the assay with ELF1; 1.06 fold enrichment (6-mer frequency, TF over GST control) with EHF. Also, the binding signal with SPI1 was 1.17 fold enrichment (6-mer frequency, TF over GST control); in the assay with SPIB, 1.23 fold enrichment (6-mer frequency, TF over GST control); in the assay with ELK3 it was 1.09 fold enrichment (6-mer frequency, TF over GST control); with FEV, 1.07 fold enrichment (6-mer frequency, TF over GST control); with ETV5, 1.06 fold enrichment (6-mer frequency, TF over GST control); with HSF1, 1.11 fold enrichment (6-mer frequency, TF over GST control). Also, the binding signal is 1.16 fold enrichment (6-mer frequency, TF over GST control) with SPIC; 1.12 fold enrichment (6-mer frequency, TF over GST control) with ELF4; 1.24 fold enrichment (6-mer frequency, TF over GST control) with ELK4; 1.15 fold enrichment (6-mer frequency, TF over GST control) with ETV2; 1.21 fold enrichment (6-mer frequency, TF over GST control) in the assay with ELF3; 1.32 fold enrichment (6-mer frequency, TF over GST control) with CRX. Moreover, the binding signal with ETV1 was 1.16 fold enrichment (6-mer frequency, TF over GST control).
